AC50 and outcome data for twelve compounds are collected here from PubChem BioAssay (EPA / NIEHS).

In assay [1] the target is chimpanzee Androgen Receptor (AR), AR (gene 747460) (UniProt O97775). As to the kind of experiment: NVS_NR_cAR: NovaScreen (NVS) Nuclear Receptor Binding Assay for chimpanzee Androgen Receptor (AR) (AID 2283346). In short, it runs like this: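 Cell-free radioligand displacement using receptor protein extracted from Sf9/Sf21 cells; bound radioligand measured by scintillation counting 72 hours after chemical dosing. Loss of signal versus DMSO baseline indicates binding; primary screen single-concentration in duplicate at 25 uM, actives followed in concentration series.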

For assay [2], the system named is guinea pig Histamine Receptor (H2), gene 100729734. Kind of assay: NVS_GPCR_gH2: NovaScreen (NVS) G Protein-Coupled Receptor Assay for guinea pig Histamine Receptor (H2) (AID 2283342). In short, it runs like this: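 Guinea pig striatal membrane preparation with specific radioligand; bound counts measured by filtration and scintillation 1 h post-dosing, DMSO as baseline. Chemicals passing a 25 uM duplicate screen were titrated to a 50 uM maximum.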

The target of assay [3] is Estrogen receptor (Homo sapiens) (UniProt P03372). As to the kind of experiment: OT_ER_ERaERa_1440: Odyssey Thera (OT) 24-hour HEK293T Protein-Complementation Assay for Estrogen Receptor-alpha/-alpha Homodimer (AID 2283349).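 Further: hits raise fluorescence above DMSO for agonists and antagonists alike.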 In short, it runs like this:
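Stably transfected HEK293T; ERα LBD homodimer PCA. 24 h dosing, fluorescence intensity read, gain-of-signal vs DMSO.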

For assay [4] the target is unchanged. Kind of assay: OT_ER_ERaERa_0480: Odyssey Thera (OT) 8-hour HEK293T Protein-Complementation Assay for Estrogen Receptor-alpha/-alpha Homodimer (AID 2283351).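 Further: rise in fluorescence from reassembled reporter fragments on ERα LBD homodimer in nucleus or whole cell.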 In short, it runs like this:
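Cells were treated for 8 hours, then imaged on a laser scanning plate cytometer. Complementation of reporter fragments fused to the human ERα ligand-binding domain (residues 310-547) in HEK293T gave fluorescence, and gain of signal over vehicle was fitted.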

In assay [5] the target is T1, Estrogen receptor (Homo sapiens) + Estrogen receptor beta (Homo sapiens) (UniProt P03372+Q92731). Kind of assay: OT_ER_ERaERb_0480: Odyssey Thera (OT) 8-hour HEK293T Protein-Complementation Assay for Estrogen Receptor-alpha/-beta Heterodimer (AID 2283352). The essentials:
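HEK293T protein-fragment complementation assay of ER-alpha/ER-beta LBD heterodimerisation, read 8 h after dosing. Mean nuclear/cytoplasmic fluorescence intensity measured by laser scanning cytometry; gain of signal fitted relative to DMSO.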

Assay [6] has as its target T1, Estrogen receptor (Homo sapiens) + Estrogen receptor beta (Homo sapiens). Kind of assay: OT_ER_ERaERb_1440: Odyssey Thera (OT) 24-hour HEK293T Protein-Complementation Assay for Estrogen Receptor-alpha/-beta Homodimer (AID 2283356).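 Further: heteromer of ER alpha and ER beta binding domains; hits raise reporter fluorescence and both agonists and antagonists give an increase.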 In short, it runs like this:
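HEK293T stably expressing a PCA of ER alpha LBD (aa 310-547) and ER beta LBD (aa 263-489). After 24 h compound exposure, mean fluorescence intensity in nucleus (agonists) or nucleus and cytoplasm (antagonists) measured by laser scanning cytometry versus vehicle.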

Assay [7] addresses Estrogen receptor beta (Homo sapiens) (UniProt Q92731). As to the kind of experiment: OT_ER_ERbERb_0480: Odyssey Thera (OT) 8-hour HEK293T Protein-Complementation Assay for Estrogen Receptor-beta/-beta Homodimer (AID 2283357).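 Further: active means signal gain over DMSO baseline.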 In short, it runs like this:
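Fluorescence gain from complemented reporter fragments on ER-beta LBD homodimer in HEK293T was quantified against DMSO controls after 8 h treatment, fixation in 4% formaldehyde and Draq5 staining.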

For another assay, the system named is NCBI gene 100848466. Kind of assay: NVS_NR_bPR: NovaScreen (NVS) Nuclear Receptor Binding Assay for bovine Progextron Receptor (PR) (AID 2283343).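 Further: actives lower bound radioligand signal below DMSO meaning displacement of the label.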 The essentials:
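Steps: bovine uterine membranes were dosed with chemical alongside radioligand, incubated 18 hours, then radiodetected by scintillation counting. Initial testing used 25 uM in duplicate; confirmed actives were rerun as concentration series.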

Assay [8] concerns the target bovine Estrogen Receptor (ER), ESR1 (gene 407238) (UniProt P49884). As to the kind of experiment: NVS_NR_bER: NovaScreen (NVS) Nuclear Receptor Binding Assay for bovine Estrogen Receptor (ER) (AID 2283345).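 Further: actives lower the bound radioligand count which means they displace the ER ligand.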 In short, it runs like this:
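Cell-free radioligand binding with receptor from bovine uterine membranes, read by scintillation counting 18 h after dosing. Loss of specific binding was scored against DMSO; primary screen at 25 uM in duplicate, actives then run as concentration series.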

Assay [9] concerns the target Estrogen receptor (Homo sapiens) (UniProt P03372). As to the kind of experiment: NVS_NR_hER: NovaScreen (NVS) Nuclear Receptor Binding Assay for human Estrogen Receptor (ER) (AID 2283348). The essentials:
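Radiodetection of ligand displacement in a lysate-based, cell-free format using MCF7 extracts, read at 18 hours. Duplicate 25 uM primary testing, then concentration series for actives.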

Assay [10] concerns the target Androgen Receptor/SRC-1 Co-activator, AR (gene 367) (UniProt P10275). Kind of assay: OT_AR_ARSRC1_0960: Odyssey Thera (OT) 16-hour HEK293T Protein-Complementation Assay for Androgen Receptor/SRC-1 Co-activator (AID 2283353).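 Further: actives raise the signal above DMSO so potency reflects increased AR and SRC-1 complex.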 In short, it runs like this: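 Stable HEK293T line carries AR and SRC-1 each linked to a Venus fragment; chemicals are applied for 16 h, cells imaged at two wavelengths, and the 488 nm nucleus/cytoplasm ratio is taken as the signal, rising relative to DMSO.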

For assay [11] the target is unchanged. As to the kind of experiment: OT_AR_ARSRC1_0480: Odyssey Thera (OT) 8-hour HEK293T Protein-Complementation Assay for Androgen Receptor/SRC-1 Co-activator (AID 2283354).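 Further: hits raise the complementation signal above DMSO so AC50 marks enhancers.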 In short, it runs like this:
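After 8 h dosing, stably expressing HEK293T cells with split-Venus AR/SRC-1 fusions were imaged (488, 635nm). The 488nm N/C ratio per image gave the endpoint, analysed in the positive direction against DMSO.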

The next assay has as its target PGR (gene 5241) (UniProt P06401). Kind of assay: NVS_NR_hPR: NovaScreen (NVS) Nuclear Receptor Binding Assay for human Progestron Receptor (PR) (AID 2283360). The essentials: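 Cell-free radioligand binding using receptor protein extracted from T47D cells, read by scintillation counting 18 hours after dosing. Loss of signal relative to DMSO baseline indicates displacement; primary screen single concentration 25 uM in duplicate, actives followed in concentration series.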

Assay [12] has as its target human Peroxisome Proliferator-activated Receptor alpha (PPARa), PPARA (gene 5465) (UniProt Q07869). As to the kind of experiment: NVS_NR_hPPARa: NovaScreen (NVS) Nuclear Receptor Binding Assay for human Peroxisome Proliferator-activated Receptor alpha (PPARa) (AID 2283359).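 Further: activity means loss of TR-FRET signal versus DMSO baseline.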 The essentials:
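One-hour incubation, cell-free extracted protein, TR-FRET binding readout; signal loss vs DMSO scored. Screen: 25 uM duplicates, confirmatory dose series for actives.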

The target in assay [13] is human Constitutive Androstane Receptor (CAR), NR1I3 (gene 9970) (UniProt Q14994). As to the kind of experiment: NVS_NR_hCAR_Antagonist: NovaScreen (NVS) Nuclear Receptor Binding Assay for human Constitutive Androstane Receptor Antagonism (CAR) (AID 2283344). The essentials: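 Single 25 uM duplicate primary screen, with concentration-series follow-up on actives. Cell-free binding format run in antagonist mode, TR-FRET signal taken 1 h post-dose; activity is signal loss relative to DMSO.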

Assay [14] concerns the target rat Mineralocorticoid Receptor (MR), Nr3c2 (gene 25672) (UniProt P22199). Kind of assay: NVS_NR_rMR: NovaScreen (NVS) Nuclear Receptor Binding Assay for rat Mineralocorticoid Receptor (MR) (AID 2283355). In short, it runs like this:
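Single-concentration duplicate screen (25 uM) of radioligand binding in adrenalectomized rat brain supernatant; scintillation detection 24 h after dosing. Positive and negative controls ran on each plate, and confirmed actives went to concentration-response.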

Assay [15] addresses Bile acid receptor (Homo sapiens) (UniProt Q96RI1). Kind of assay: NVS_NR_hFXR_Antagonist: NovaScreen (NVS) Nuclear Receptor Binding Assay for human Farnesoid X Receptor Antagonism (FXR) (AID 2283350). In short, it runs like this: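 Antagonist-format time-resolved FRET binding assay with extracted human receptor protein, read 1 hour after compound addition. Compounds first screened at 25 uM in duplicate, then actives tested in concentration series, with loss of signal relative to DMSO.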

Results filed as inconclusive are left out. The source made the active and inactive calls. How the source made its calls: active means hit-call score of the fitted dose curve at least 0.9, where 1 is the maximum; inconclusive means response in the unintended direction; inactive means score below 0.9.

human Peroxisome Proliferator-activated Receptor alpha (PPARa), PPARA (gene 5465), sequence (Q07869 whole entry, looked up): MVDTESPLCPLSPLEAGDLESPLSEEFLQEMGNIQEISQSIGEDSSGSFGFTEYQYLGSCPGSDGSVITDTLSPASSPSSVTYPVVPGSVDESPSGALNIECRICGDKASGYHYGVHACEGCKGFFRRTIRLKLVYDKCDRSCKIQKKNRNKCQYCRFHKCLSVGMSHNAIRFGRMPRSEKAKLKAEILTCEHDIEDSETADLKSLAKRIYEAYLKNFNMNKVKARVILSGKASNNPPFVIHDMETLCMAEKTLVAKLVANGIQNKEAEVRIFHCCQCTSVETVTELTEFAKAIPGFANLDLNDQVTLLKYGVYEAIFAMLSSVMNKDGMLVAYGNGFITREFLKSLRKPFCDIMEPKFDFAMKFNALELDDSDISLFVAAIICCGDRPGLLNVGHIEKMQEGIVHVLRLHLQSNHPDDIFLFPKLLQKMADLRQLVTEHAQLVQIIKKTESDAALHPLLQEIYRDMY
Estrogen receptor beta (Homo sapiens), sequence (Q92731 whole entry, looked up, the tested form may be a part): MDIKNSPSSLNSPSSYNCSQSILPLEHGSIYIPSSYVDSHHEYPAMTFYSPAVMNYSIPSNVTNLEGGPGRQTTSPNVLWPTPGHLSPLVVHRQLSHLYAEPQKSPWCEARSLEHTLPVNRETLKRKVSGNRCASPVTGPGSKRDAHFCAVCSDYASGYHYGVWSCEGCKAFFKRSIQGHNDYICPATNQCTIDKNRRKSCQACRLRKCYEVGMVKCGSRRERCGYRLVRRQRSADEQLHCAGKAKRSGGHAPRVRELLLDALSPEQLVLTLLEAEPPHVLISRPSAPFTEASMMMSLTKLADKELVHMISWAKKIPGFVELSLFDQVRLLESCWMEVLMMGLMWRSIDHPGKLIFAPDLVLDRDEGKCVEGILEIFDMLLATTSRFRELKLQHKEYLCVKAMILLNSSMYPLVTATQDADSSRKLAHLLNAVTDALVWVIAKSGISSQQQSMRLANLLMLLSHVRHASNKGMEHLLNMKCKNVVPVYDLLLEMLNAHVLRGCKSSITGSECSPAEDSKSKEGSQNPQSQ
Androgen Receptor/SRC-1 Co-activator, AR (gene 367), sequence (P10275 whole entry, looked up, the tested form may be a part): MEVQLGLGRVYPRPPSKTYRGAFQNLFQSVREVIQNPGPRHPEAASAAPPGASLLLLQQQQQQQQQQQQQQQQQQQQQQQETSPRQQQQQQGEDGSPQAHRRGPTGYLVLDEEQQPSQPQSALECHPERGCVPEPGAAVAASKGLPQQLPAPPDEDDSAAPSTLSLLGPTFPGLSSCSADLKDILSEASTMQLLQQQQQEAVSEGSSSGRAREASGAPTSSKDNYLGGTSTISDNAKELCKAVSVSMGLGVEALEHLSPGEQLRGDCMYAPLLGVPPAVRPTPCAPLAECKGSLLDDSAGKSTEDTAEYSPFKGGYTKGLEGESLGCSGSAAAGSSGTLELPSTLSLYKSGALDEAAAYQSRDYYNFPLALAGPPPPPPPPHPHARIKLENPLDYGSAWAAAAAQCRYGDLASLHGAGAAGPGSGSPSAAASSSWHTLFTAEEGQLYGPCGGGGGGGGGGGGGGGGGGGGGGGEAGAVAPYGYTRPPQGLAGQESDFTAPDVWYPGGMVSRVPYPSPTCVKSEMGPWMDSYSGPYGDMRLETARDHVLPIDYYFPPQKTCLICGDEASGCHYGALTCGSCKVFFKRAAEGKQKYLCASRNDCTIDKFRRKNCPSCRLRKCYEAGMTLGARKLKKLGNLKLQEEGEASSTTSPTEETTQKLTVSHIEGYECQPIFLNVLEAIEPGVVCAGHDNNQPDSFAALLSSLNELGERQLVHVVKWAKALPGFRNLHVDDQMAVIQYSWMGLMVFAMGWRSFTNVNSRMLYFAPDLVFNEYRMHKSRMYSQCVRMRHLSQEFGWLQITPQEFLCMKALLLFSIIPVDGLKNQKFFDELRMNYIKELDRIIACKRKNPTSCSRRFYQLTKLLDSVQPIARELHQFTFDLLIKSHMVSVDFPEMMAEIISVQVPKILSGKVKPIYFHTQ
bovine Estrogen Receptor (ER), ESR1 (gene 407238), sequence (P49884 whole entry, looked up): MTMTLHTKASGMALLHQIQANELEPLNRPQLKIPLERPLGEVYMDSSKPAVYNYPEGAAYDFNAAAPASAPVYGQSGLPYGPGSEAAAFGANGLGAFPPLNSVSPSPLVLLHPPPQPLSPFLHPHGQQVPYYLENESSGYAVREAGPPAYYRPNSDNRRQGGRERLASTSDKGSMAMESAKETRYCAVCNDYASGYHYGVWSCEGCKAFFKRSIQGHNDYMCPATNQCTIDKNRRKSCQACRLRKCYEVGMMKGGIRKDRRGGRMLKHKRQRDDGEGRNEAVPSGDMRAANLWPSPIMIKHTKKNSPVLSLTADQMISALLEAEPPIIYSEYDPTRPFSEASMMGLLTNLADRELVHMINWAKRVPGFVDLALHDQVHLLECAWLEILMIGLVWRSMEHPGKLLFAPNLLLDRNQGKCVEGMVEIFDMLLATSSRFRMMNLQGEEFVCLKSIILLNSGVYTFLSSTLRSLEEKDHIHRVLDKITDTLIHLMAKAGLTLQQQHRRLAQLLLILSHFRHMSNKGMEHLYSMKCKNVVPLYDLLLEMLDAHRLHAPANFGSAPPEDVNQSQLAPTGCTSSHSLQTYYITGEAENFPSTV
T1 sequence (P03372 whole entry, looked up, the tested form may be a part): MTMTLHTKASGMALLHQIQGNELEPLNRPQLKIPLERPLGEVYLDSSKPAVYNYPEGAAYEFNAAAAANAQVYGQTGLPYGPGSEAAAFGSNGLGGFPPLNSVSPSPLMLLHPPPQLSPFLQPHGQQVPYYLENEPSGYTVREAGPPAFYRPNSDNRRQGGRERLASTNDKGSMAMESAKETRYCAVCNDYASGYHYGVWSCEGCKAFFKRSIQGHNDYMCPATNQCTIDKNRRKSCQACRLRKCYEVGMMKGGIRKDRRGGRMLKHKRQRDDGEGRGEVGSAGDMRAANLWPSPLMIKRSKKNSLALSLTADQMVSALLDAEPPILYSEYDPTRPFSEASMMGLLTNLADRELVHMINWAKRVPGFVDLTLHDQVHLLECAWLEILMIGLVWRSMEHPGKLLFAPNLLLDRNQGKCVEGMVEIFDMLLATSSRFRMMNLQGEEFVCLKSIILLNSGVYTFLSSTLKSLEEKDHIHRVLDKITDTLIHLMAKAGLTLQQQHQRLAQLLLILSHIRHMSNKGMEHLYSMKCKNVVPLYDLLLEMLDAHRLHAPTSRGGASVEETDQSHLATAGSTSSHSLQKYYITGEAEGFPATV
T1 sequence (Q92731 whole entry, looked up, the tested form may be a part): as the sequence (Q92731 whole entry, looked up, the tested form may be a part) above
Estrogen receptor (Homo sapiens), sequence (P03372 whole entry, looked up, the tested form may be a part): as the sequence (P03372 whole entry, looked up, the tested form may be a part) above
human Constitutive Androstane Receptor (CAR), NR1I3 (gene 9970), sequence (Q14994 whole entry, looked up): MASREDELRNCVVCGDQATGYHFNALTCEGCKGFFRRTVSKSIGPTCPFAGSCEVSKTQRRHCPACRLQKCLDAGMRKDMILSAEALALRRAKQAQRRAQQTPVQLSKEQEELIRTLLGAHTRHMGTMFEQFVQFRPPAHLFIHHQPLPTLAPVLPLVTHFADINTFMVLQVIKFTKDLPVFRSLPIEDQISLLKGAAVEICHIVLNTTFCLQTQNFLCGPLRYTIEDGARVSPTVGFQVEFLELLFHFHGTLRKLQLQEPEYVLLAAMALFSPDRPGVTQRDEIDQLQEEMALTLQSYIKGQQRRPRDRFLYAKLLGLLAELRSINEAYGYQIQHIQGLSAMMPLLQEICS

As to `COC(=O)[C@H]1[C@H]2C[C@@H]3c4[nH]c5cc(OC)ccc5c4CCN3C[C@H]2C[C@@H](OC(=O)c2cc(OC)c(OC)c(OC)c2)[C@@H]1OC`, the AC50 (in general, the concentration at which the activity in the assay is half-maximal) in assay [1] is 19.2 µM (active).

On to `CS(=O)(=O)c1ccc([C@@H](C[C@H]2CCC(=O)C2)C(=O)Nc2cnccn2)cc1Cl`, for which, in [2], the AC50 was 0.0043 µM (active). Moreover, the call in [3], in assay [4], in [5], in [6] and in assay [7] was inactive.

With `O=C1c2c(O)cccc2Cc2cccc(O)c21`, the half-maximal activity concentration (AC50) with NCBI gene 100848466 is 42.7 µM (active).

For `O=Cc1ccccc1C=O`, the compound was classed as inactive in assay [8], in assay [9], in [3], in [4], in assay [6] and in assay [7]. In the assay with PGR (gene 5241), the call was inactive. The AC50 in assay [1] is 25 µM (active); in assay [10], 75.3 µM (active); in assay [11], 66.1 µM (active).

Take `CSc1ccc(Oc2ccc(S(N)(=O)=O)cc2CN(C)C)cc1C`: the AC50 was 11.7 µM (active) in [2], 80.7 µM (active) in assay [10] and 77 µM (active) in assay [11]. The outcome in [9], in [3], in assay [4], in assay [5], in assay [6] and in assay [12] was inactive. For the same compound, in the assay with PGR (gene 5241), the result was inactive.

Take `CN(C)C(=O)NC1(c2ccccc2)CCN(CCC[C@]2(c3ccc(Cl)c(Cl)c3)CCCN(C(=O)c3ccccc3)C2)CC1`: the AC50 was 0.0164 µM (active) in [2] and 2.97 µM (active) in assay [6]. Also, the compound was called inactive in assay [3], in assay [4], in assay [5] and in assay [7].

Regarding `CC(=O)O[C@]1(C(C)=O)CC[C@H]2[C@@H]3C=C(Cl)C4=CC(=O)[C@@H]5C[C@@H]5[C@]4(C)[C@H]3CC[C@@]21C`, the call in assay [2], in [7] and in [12] was inactive. The half-maximal activity concentration (AC50) in the assay with NCBI gene 100848466 is 0.0857 µM (active).

For the compound `CCCCC(CC)COC(=O)CCCCCCCC(=O)OCC(CC)CCCC` (configuration not stated), the compound was classed as inactive in [8] and in assay [7].

Turning to `O=C(N[C@@H](c1ccccc1)[C@@H]1CCCCN1)c1cccc(C(F)(F)F)c1Cl`, the AC50 in assay [13] was 25 µM (active). Besides, the compound was classed as inactive in [3], in [4], in [14], in assay [6], in assay [7] and in assay [12].

For the compound `COc1ccc(OC(F)(F)F)cc1CN[C@H]1CCCN[C@H]1c1ccccc1`, the AC50 in assay [2] was 7.67 µM (active); in assay [15], 40.2 µM (active). The call in assay [13], in assay [3], in assay [5], in assay [6] and in assay [12] was inactive.

In the case of `Cc1ccc(-c2cc(C(F)(F)F)nn2-c2ccc(S(N)(=O)=O)cc2)cc1`, the compound was classed as inactive in assay [8], in assay [9] and in [4]. Also, the AC50 in assay [10] was 33.7 µM (active); in assay [11], 72.6 µM (active).

On to `CCCCCCCCCC[N+](C)(C)[O-]`, for which the call in [2], in assay [3], in [4], in assay [5], in assay [10] and in assay [11] was inactive. The outcome in assay [6] and in assay [7] was inactive.
